Screening results: PubChem, several laboratories
sEH inhibitor: soluble epoxide hydrolase (human) inhibition; P34913; recombinant human sEH enzymatic activity assay; 91,000 tested, 0.34% active; inhibition, % at 2 µM; in the data active = inhibition above about 80%
Target sequence (P34913 whole entry, looked up): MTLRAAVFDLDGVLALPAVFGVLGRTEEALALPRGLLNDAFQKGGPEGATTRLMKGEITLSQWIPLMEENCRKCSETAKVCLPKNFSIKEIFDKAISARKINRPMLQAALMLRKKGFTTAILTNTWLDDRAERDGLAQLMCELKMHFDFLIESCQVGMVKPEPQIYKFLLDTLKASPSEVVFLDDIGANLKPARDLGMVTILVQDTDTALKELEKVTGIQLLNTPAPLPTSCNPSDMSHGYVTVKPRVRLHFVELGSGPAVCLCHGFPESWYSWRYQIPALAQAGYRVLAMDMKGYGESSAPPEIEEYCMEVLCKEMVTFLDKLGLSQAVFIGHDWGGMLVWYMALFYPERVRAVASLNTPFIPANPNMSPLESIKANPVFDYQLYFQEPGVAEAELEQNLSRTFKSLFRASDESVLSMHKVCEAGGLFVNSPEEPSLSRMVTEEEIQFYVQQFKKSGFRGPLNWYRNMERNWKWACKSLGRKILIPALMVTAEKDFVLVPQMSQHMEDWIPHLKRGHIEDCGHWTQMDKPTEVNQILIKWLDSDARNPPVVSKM
IL1B NFkB pot: enhances IL-1B driven NFkB nuclear translocation. HUVEC IL-1B NFkB p65 nuclear translocation imaging. activation, % at 2 µM. 94,000 tested, 0.3% active. AID 819;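 active = activation above 40%, about the mean plus 3 SD, also judged a hit on visual image review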;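 also: percent activation is computed from the nuclear over cytoplasmic p65 intensity ratio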
NFkB transloc inh: blocks IL-1B driven NFkB nuclear translocation in HUVEC cells. HUVEC IL-1B NFkB p65 nuclear translocation imaging. inhibition, % at 2 µM. 94,000 tested, 0.43% active. AID 796;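 active = inhibition above about 30% together with a positive call from visual inspection of the well image, limit read from the data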;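 also: nuclear over cytoplasmic p65 intensity ratio measured by imaging; 0% = IL-1B stimulated DMSO wells and 100% = unstimulated DMSO wells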
HUVEC tox IL1B: toxic to HUVEC cells under IL-1B stimulation. cell count reduction, % at 2 µM. 94,000 tested, 0.41% active. HUVEC cell count loss, Hoechst imaging, IL-1B stimulated;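 active = cell count reduction more than 3 SD above the screen-wide mean, cut at about 70% in these data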;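 also: normalized per plate to untreated control cells as the no-loss baseline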
Cav3 T inh: inhibitors of human Cav3.2 T-type calcium channel | 100,000 tested, 4% active | Cav3.2-expressing cells, Fluo-4 calcium fluorescence FDSS; hits give low values | O95180 | AID 449739 | B-score at 10 µM;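 active = single-dose well whose peak fluorescence ratio is a statistical outlier from its plate by either plate-standardised score or position-corrected B-score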
sEH act: soluble epoxide hydrolase (human) activation; P34913; purified human sEH enzymatic activity, activator screen; activation, % at 2 µM; 91,000 tested, 0.04% active; AID 717; in the data active = activation above about 37%
An asterisk follows results filed as active; ? = inconclusive; . = not tested or not shown. Shown are actives, neighbours in structure and some others; about 4.6% of the full set was active somewhere.

SMILES	sEH inhibitor	IL1B NFkB pot	NFkB transloc inh	HUVEC tox IL1B	Cav3 T inh	sEH act
Cc1cccc(NC(=O)Nc2nnc(N3CCCCC3C)s2)c1C (centres undefined)	-1	4	-4	-24	0.16	0
O=C(c1ccc(Br)cc1)c1cc([N+](=O)[O-])ccc1N1CCCCC1	-2	-9	9	63	-3.6*	2
CCCCCCn1c(COc2ccccc2F)nnc1SCC(=O)N1c2ccccc2NC(=O)C1(C)C	2	0	0	-12	-5.9*	-4
COc1ccc(NC(=O)C2CCCN2S(=O)(=O)c2cccc3cccnc23)c(OC)c1 (centres undefined)	-4	75*	-75	-11	0.71	3
C/C=C/COc1nc2c(c(=O)n(C)c(=O)n2C)n1C	11	11	-11	-26	0.18	-9
COc1ccc(C2Nc3ccccc3C(=O)N2Cc2ccco2)cc1COc1ccccc1F (centres undefined)	-2	6	-6	-18	-5.2*	4
CCCCCCCCn1c(N2CCN(c3cccc(Cl)c3)CC2)nc2c1c(=O)[nH]c(=O)n2C	-12	29	-29	0	-2	9
Cc1c(C)c2ccc(Oc3ccc([N+](=O)[O-])cc3C(F)(F)F)c(C)c2oc1=O	.	67*	-67	-18	.	.
CS(=O)(=O)N(CC(=O)N1CCN(c2ccccc2F)CC1)C1CCCCC1	-2	11	-11	8	.	2
Cc1cc(C)nc(N(C#N)CCOc2ccc(Cl)cc2)n1	5	4	-4	-10	-1.3	0
COc1ccc(-c2nnc(NC(=O)c3ccc(F)cc3)o2)cc1	-11	19	-18	0	.	10
C=CCn1c(SC(C)C(=O)NCCC2=CCCCC2)nc2ccccc2c1=O (centres undefined)	-4	-6	6	2	-6.1*	6
CS(=O)(=O)Nc1ccc(C(=O)Nc2ccccc2C(=O)N2CCCC2)cc1	3	0	0	4	0.51	-5
O=C(O)CC(Cc1ccccc1)c1ccc2c(c1)OCO2 (centres undefined)	-8	-3	3	-19	.	12
Cc1cc2n(n1)C(c1ccccc1)Nc1ccccc1-2 (centres undefined)	-8	11	-11	11	0.7	7
N#Cc1nc(COc2ccccc2Cl)oc1N1CCCCCC1	-4	?	-41	10	0.58	4
CCCCCCCn1c(=N)n(CC(=O)c2ccco2)c2ccccc21	5	34	-34	4	-2.6*	-7
Cc1ccccc1C(=O)Nc1ccccc1-n1cccc1	1	40*	-40	0	0.095	0
CCN(CC)S(=O)(=O)c1cccc(-c2nnc(SCCCC(=O)c3ccccc3)o2)c1	23	16	-16	-17	-5.3*	-20
Cc1nnc(SCC(=O)Nc2nsc(-c3ccc(C(C)(C)C)cc3)n2)s1	.	17	-17	10	-7.6*	.
CCCCC(=O)NC(c1ccco1)c1c(O)ccc2ccccc12 (centres undefined)	1	0	0	-7	-5.5*	1
COc1ccc(-c2n[nH]c3c2C(c2ccc(OC)c(OC)c2)N(c2ccccc2)C3=O)cc1 (centres undefined)	-1	6	-6	-2	-5.6*	-2
CCn1c(=O)cc(SCC(=O)NCCCN2CCN(c3ccccc3F)CC2)c2ccccc21	3	-1	2	0	-3.4*	-5
CCc1sc(N2C(=O)C3C4CCC(C4=C(C)C)C3C2=O)nc1-c1ccccc1 (centres undefined)	11	19	-19	-12	-1.3	-10
CCOC(=O)c1c(C2CCN(C(=O)OCC)CC2)nc2ccccn12	.	23	-23	8	0.95	.
COc1ccc(OCCNc2cc(N3CCCCC3)ccc2[N+](=O)[O-])cc1	3	16	-16	-15	.	0
O=C(Nc1nccs1)C(NS(=O)(=O)c1ccc(Br)s1)c1ccccc1 (centres undefined)	-4	6	-6	6	-5.8*	7
O=C(CN1C2CCCC1CC(NC(=O)c1ccco1)C2)Nc1ccccc1 (centres undefined)	0	7	-6	0	2	1
CCOc1ccccc1OCCCC(=O)Nc1ccc(OC)nc1	.	.	.	.	0.66	.
COc1ccc(OCC(=O)Nc2ccccc2OC)cc1	.	.	.	.	-1	.
